Source: PubChem BioAssay (Tox21)
Records with an inconclusive call do not appear. Activity calls are given as the source filed them. Unless noted, the call rests on the fitted dose curve; in most records, active means well fitted curve in the direction sought with a large enough effect in the repeat runs; inconclusive means weak or mixed curves; inactive means no such curve, though single readings can be large; an effect the other way counts as inactive or inconclusive.

Tests used:
[1] = A CellTox Green Cytotoxicity Assay to monitor cytotoxicity in HEK293 cells - 32 hour (AID 1224881); further: nearly all actives have a fitted effect of over 40% in size; further: potency means the concentration at half of the fitted maximal effect
Method in brief: (§1)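 Tox21 screen in HEK293: membrane-impermeant cyanine dye fluoresces on binding dead-cell DNA; compound pinned 5 h post-seeding, plates held at 37 C, signal read repeatedly through 40 h.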

[2] = A CellTox Green Cytotoxicity Assay to monitor cytotoxicity in HepG2 cells - 0 hour (AID 1224882); further: nearly all actives have a fitted effect of over 35% in size
Method in brief: (§2)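 Measurements at 0, 8, 16, 24, 32 and 40 h of treatment captured CellTox Green fluorescence in HepG2 cells that had been co-plated with reagent and preincubated 5 h at 37 C/5% CO2.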

[3] = A CellTox Green Cytotoxicity Assay to monitor cytotoxicity in HEK293 cells - 8 hour (AID 1224884); further: nearly all actives have a fitted effect of over 35% in size; further: potency means the concentration at half of the fitted maximal effect
Method in brief: as §1

[4] = qHTS RealTime-Glo MT Cell Viability Assay in HEK293 cells - 24 hour (AID 1224886); further: nearly all actives have a fitted effect of over 50% in size; further: potency means the concentration at half of the fitted maximal effect; on activity change, negative = cytotoxicity: top concentration of the series differs between compounds
Method in brief: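 Homogeneous bioluminescent viability format in HEK293 cells (600 cells/well). Following 5 h at 37 C/5% CO2, 23 nL compound was pintooled; the signal was measured repeatedly during 40 h incubation.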

[5] = qHTS RealTime-Glo MT Cell Viability Assay in HEK293 cells - 8 hour (AID 1224887); further: nearly all actives have a fitted effect of over 50% in size; further: potency means the concentration at half of the fitted maximal effect; on activity change, negative = cytotoxicity: top concentration of the series differs between compounds
Method in brief: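 HEK293 + NanoLuc + prosubstrate, 600 cells/well; 5 h, 37 C/5% CO2; compound 23 nL in DMSO by pintool; 37 C; luminescence read at 0, 8, 16, 24, 32 and 40 h time points.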

[6] = A CellTox Green Cytotoxicity Assay to monitor cytotoxicity in HEK293 cells - 16 hour (AID 1224888); further: nearly all actives have a fitted effect of over 35% in size
Method in brief: as §1

[7] = qHTS RealTime-Glo MT Cell Viability Assay in HepG2 cells - 0 hour (AID 1224889); further: nearly all actives have a fitted effect of over 50% in size
Method in brief: (§3)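 Cell number in HepG2 cultures estimated from NanoLuc luminescence generated by metabolic reduction of a prosubstrate by living cells. The homogeneous, nonlytic format allowed repeated reads at 0, 8, 16, 24, 32 and 40 h of compound exposure.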

[8] = qHTS assay to identify small molecule antagonists of the estrogen receptor alpha (ER-alpha) signaling pathway using the BG1 cell line in the presence of 0.1 nM 17-beta-estradiol - cell viability counter screen (AID 1259241); further: nearly all actives have a fitted effect of over 40% in size; further: potency means the concentration at half of the fitted maximal effect
Method in brief: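 Viability in VM7Luc4E2 cells after 22 hr compound exposure under 0.1 nM 17beta-estradiol stimulation, by CellTiter-Fluor.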

[9] = qHTS assay to identify small molecule antagonists of the androgen receptor (AR) signaling pathway using the MDA cell line in the presence of 0.5 nM R1881 - cell viability counter screen (AID 1259242); further: nearly all actives have a fitted effect of over 45% in size
Method in brief: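 Concentration-response screen of compounds for toxicity in MDA-kb2 reporter cells: 16 hr at 37C with 0.5 nM R1881, endpoint live-cell protease fluorescence measured in the reporter wells.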

[10] = target: Androgen receptor (Homo sapiens) (UniProt P10275); assay: qHTS assay to identify small molecule antagonists of the androgen receptor (AR) signaling pathway using the MDA cell line in the presence of 0.5 nM R1881 (AID 1259243); further: nearly all actives have a fitted effect of over 50% in size; further: potency means the concentration at half of the fitted maximal effect
Sequence of Androgen receptor (Homo sapiens) (P10275 whole entry, looked up): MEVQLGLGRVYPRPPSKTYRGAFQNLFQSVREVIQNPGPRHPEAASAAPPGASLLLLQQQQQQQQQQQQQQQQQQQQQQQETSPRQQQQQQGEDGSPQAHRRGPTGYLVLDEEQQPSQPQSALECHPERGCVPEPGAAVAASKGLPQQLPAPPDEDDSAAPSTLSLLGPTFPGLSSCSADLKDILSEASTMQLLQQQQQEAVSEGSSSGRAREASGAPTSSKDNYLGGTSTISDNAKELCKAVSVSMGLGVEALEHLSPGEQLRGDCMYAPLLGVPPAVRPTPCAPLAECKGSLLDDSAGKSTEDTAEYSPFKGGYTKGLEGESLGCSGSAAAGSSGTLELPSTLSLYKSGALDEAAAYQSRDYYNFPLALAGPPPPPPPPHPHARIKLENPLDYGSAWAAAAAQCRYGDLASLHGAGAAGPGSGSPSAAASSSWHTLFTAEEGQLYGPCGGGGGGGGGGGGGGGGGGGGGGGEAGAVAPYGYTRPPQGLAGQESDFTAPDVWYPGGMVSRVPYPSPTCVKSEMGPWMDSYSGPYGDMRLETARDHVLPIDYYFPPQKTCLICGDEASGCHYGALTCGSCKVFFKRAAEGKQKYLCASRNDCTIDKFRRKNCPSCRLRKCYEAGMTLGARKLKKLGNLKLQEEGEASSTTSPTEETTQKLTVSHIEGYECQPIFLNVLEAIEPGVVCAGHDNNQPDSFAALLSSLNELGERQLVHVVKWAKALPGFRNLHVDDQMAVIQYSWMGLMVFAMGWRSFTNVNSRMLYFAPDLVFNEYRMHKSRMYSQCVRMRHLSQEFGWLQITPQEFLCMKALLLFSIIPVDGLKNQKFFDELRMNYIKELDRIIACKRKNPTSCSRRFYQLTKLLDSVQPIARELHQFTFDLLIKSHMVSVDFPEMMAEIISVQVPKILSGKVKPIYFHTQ
Method in brief: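 With R1881 held at 0.5 nM (final), compound effects on MMTV-luciferase expression in MDA-kb2 cells were scored by luminescence after a 16 hr, 37C incubation.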

[11] = target: Estrogen receptor (Homo sapiens) (UniProt P03372); assay: qHTS assay to identify small molecule antagonists of the estrogen receptor alpha (ER-alpha) signaling pathway using the BG1 cell line in the presence of 0.1 nM 17-beta-estradiol (AID 1259244); further: nearly all actives have a fitted effect of over 50% in size
Sequence of Estrogen receptor (Homo sapiens) (P03372 whole entry, looked up): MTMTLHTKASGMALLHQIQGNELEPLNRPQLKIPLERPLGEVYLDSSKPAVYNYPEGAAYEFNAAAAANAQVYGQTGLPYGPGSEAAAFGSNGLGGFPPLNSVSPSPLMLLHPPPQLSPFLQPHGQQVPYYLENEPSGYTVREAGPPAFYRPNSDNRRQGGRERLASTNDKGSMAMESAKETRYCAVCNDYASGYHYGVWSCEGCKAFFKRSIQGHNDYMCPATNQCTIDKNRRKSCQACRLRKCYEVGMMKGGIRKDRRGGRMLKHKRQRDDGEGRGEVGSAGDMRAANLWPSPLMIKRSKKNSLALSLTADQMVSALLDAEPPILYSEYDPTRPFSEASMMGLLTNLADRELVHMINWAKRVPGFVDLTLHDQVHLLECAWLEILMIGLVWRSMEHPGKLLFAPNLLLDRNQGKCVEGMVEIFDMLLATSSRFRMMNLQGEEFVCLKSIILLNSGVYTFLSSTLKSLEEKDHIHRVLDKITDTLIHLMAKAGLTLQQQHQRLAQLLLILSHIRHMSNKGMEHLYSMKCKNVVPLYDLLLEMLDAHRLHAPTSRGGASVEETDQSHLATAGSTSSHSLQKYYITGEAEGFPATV
Method in brief: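 Compounds were tested against 0.1 nM (final) 17beta-estradiol in VM7Luc4E2 cells, which express full-length ER-alpha and an ERE-luciferase reporter; luminescence was recorded following 22 h exposure.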

[12] = qHTS assay to identify small molecule HDAC inhibitors (AID 1259364); further: potency means the concentration at half of the fitted maximal effect;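 further: wild-type HCT-116 cells with endogenous class I/II HDAC activity; nearly all actives have a fitted effect of over 45% in size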; on activity change, negative = inhibition: top concentration of the series differs between compounds
Method in brief: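 Screening used wild-type human colon HCT-116 cells incubated overnight, dosed with compounds for 2 hours, and assayed with a homogeneous luminogenic HDAC I/II reagent for 30 minutes at room temperature.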

[13] = qHTS assay to identify small molecule HDAC inhibitors - cell viability counter screen (AID 1259365)
Method in brief: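 Cytotoxicity was gauged in wild-type HCT-116 cells after a brief 2hr treatment with DMSO-dissolved compounds at 37C and 5% CO2, using CellTiter-Glo luminescence developed for 30min at room temperature.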

[14] = qHTS assay to identify small molecule agonists of the sonic hedgehog signaling (Shh) pathway - cell viability counter screen (AID 1259366); further: nearly all actives have a fitted effect of over 50% in size; further: potency means the concentration at half of the fitted maximal effect
Method in brief: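 Stable Gli1-Luc NIH/3T3 clone, 2,000 cells/well. Compound exposure 24hr at 37C. Read-out: CellTiter-Fluor fluorescence.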

[15] = qHTS assay to identify small molecule antagonists of the sonic hedgehog signaling (Shh) pathway - cell viability counter screen (AID 1259367); further: nearly all actives have a fitted effect of over 55% in size; further: potency means the concentration at half of the fitted maximal effect
Method in brief: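 Fluorescence read-out (CellTiter-Fluor, 1 hr at 37C) taken after 23 hr compound treatment of 3T3 Gli1-Luc cells stimulated with conditioned medium. Cells were seeded at 2,000 per well and pre-incubated 4 hr.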

[16] = A CellTox Green Cytotoxicity Assay to monitor cytotoxicity in HepG2 cells - 8 hour (AID 1224890); further: nearly all actives have a fitted effect of over 45% in size
Method in brief: as §2

[17] = A CellTox Green Cytotoxicity Assay to monitor cytotoxicity in HepG2 cells - 32 hour (AID 1224883); further: nearly all actives have a fitted effect of over 50% in size; further: potency means the concentration at half of the fitted maximal effect
Method in brief: as §2

[18] = qHTS RealTime-Glo MT Cell Viability Assay in HepG2 cells - 16 hour (AID 1224885); further: nearly all actives have a fitted effect of over 50% in size
Method in brief: as §3

[19] = qHTS assay to identify small molecule phospholipidosis (PLD) inducers (AID 1259344; active means well fitted curve in the direction sought with a large enough effect; an effect the other way counts as inactive or inconclusive)
Method in brief: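 Read-out is LipidTOX Red fluorescence (ex 595/em 615) imaged in HepG2 cells after 24 h compound exposure at 37 C, with Hoechst nuclear counterstain (ex 352/em 461) allowing per-cell normalisation.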
On the % scale 0 is the no-effect control and ±100 the full control effect.

CCOCCn1c(C2CCN(CCc3ccc(C(C)(C)C(=O)O)cc3)CC2)nc2ccccc21
inactive: Potency [1] | Potency [2] | Potency [3] | Potency [4] | Potency [5] | Potency [6] | Potency [7] | Potency [8] | Potency [9] | Potency [10] | Potency [11] | Potency [12] | Potency [13] | Potency [14] | Potency [15]

[O]=[Bi]
inactive: cytotoxicity increase [1] -0.855% [at 6.97 µM] | cytotoxicity [2] 1.27% [at 6.97 µM] | cytotoxicity increase [3] -5.25% [at 6.97 µM] | activity change, negative = cytotoxicity [5] 1.28% [at 6.97 µM] | activity change [6] -2.4% [at 6.97 µM, hits give high values] | activity change, negative = cytotoxicity [7] 1.28% [at 6.97 µM] | cytotoxicity increase [16] 2.13% [at 6.97 µM] | activity change, negative = cytotoxicity [8] -2.05% [at 8.39 µM] | viability change, negative = cytotoxic [9] 1.95% [at 8.39 µM] | activity change, negative = inhibition [12] 9.82% [at 8.39 µM] | activity change, negative = cytotoxicity [13] -2.43% [at 8.39 µM] | viability change, negative = cytotoxic [14] 11.3% [at 8.39 µM] | viability change, negative = cytotoxic [15] -5.4% [at 8.39 µM]

Oc1ccc(Nc2ccccc2)cc1
inactive: Potency [17] | Potency [16] | Potency [8] | Potency [9] | Potency [11] | Potency [12] | Potency [13] | Potency [14] | Potency [15]
active: Potency [4] 21.9 µM | Potency [5] 17.4 µM | Potency [10] 30.6 µM

O=C(OCCOCCO)c1ccccc1Nc1cccc(C(F)(F)F)c1
inactive: Potency [1] | Potency [3] | Potency [18] | Potency [4] | Potency [5] | Potency [6] | Potency [7] | Potency [16] | Potency [8] | Potency [9] | outcome [19] | Potency [12] | Potency [13] | Potency [14] | Potency [15]

NC(=O)N(O)[C@@H]1COc2cc(OCc3ccccc3)ccc21
inactive: Potency [2] | Potency [3] | Potency [18] | Potency [4] | Potency [5] | Potency [6] | Potency [7] | Potency [16] | Potency [8] | Potency [9] | Potency [13] | Potency [14]
active: Potency [12] 1.72 µM

CCCCC(CC)C(=O)OCCOCCOCCOCCOC(=O)C(CC)CCCC (centres undefined)
inactive: Potency [1] | Potency [2] | Potency [3] | Potency [18] | Potency [5] | Potency [6] | Potency [7] | Potency [16] | Potency [8] | Potency [9] | Potency [11] | Potency [12] | Potency [13] | Potency [14] | Potency [15]

O=C(Nc1ccc([N+](=O)[O-])cc1)Nc1ccc([N+](=O)[O-])cc1
inactive: Potency [2] | Potency [3] | Potency [6] | Potency [7] | Potency [16] | Potency [8] | Potency [9] | outcome [19] | Potency [12] | Potency [13] | Potency [15]
active: Potency [4] 8.49 µM

CN1CCN(CCCN2c3ccccc3Sc3ccc(S(=O)(=O)N(C)C)cc32)CC1
active: Potency [17] 26.8 µM | Potency [14] 11.9 µM
inactive: Potency [2] | Potency [3] | Potency [6] | Potency [8] | Potency [9] | outcome [19] | Potency [12] | Potency [13]

CCCCCCCCCCCCCCC[C@H](O)[C@@H](N)CO
inactive: Potency [7] | Potency [8] | Potency [9] | Potency [10] | Potency [11] | outcome [19] | Potency [12] | Potency [13] | Potency [14] | Potency [15]
active: Potency [1] 21.3 µM | Potency [17] 26.8 µM | Potency [3] 23.9 µM | Potency [4] 21.3 µM | Potency [5] 23.9 µM

CCCCCCCC/C=C\CCCCCCCC(=O)OC(CO)CO
inactive: Potency [2] | Potency [17] | Potency [3] | Potency [18] | Potency [4] | Potency [6] | Potency [7] | Potency [16] | Potency [8] | Potency [9] | Potency [12] | Potency [13] | Potency [14] | Potency [15]

O=C(N/N=C/c1ccc([N+](=O)[O-])o1)c1ccc(O)cc1
inactive: Potency [3] | Potency [6] | Potency [7] | Potency [16] | outcome [19] | Potency [12] | Potency [13]
active: Potency [8] 26.6 µM | Potency [10] 3.76 µM | Potency [14] 29.8 µM | Potency [15] 18.8 µM

CC(C)C(OC(=O)c1ccccc1)C(C)(C)COC(=O)c1ccccc1 (centres undefined)
inactive: Potency [2] | Potency [17] | Potency [5] | Potency [6] | Potency [7] | Potency [16] | Potency [8] | Potency [9] | Potency [12] | Potency [13] | Potency [14] | Potency [15]

CNC(=S)NC
inactive: Potency [1] | Potency [2] | Potency [3] | Potency [18] | Potency [4] | Potency [5] | Potency [6] | Potency [7] | Potency [16] | Potency [8] | Potency [9] | Potency [10] | Potency [11] | Potency [12] | Potency [13] | Potency [14] | Potency [15]

CCC1(C)CC(=O)NC1=O (centres undefined)
inactive: Potency [2] | Potency [17] | Potency [3] | Potency [18] | Potency [4] | Potency [5] | Potency [7] | Potency [16] | Potency [8] | Potency [9] | outcome [19] | Potency [12] | Potency [13] | Potency [14] | Potency [15]
